From PubChem BioAssay
In the library only some 4.3% were active in any assay of this set; here they are far more common.
MazF activator – MazEF (E. coli) toxin RNase activation. P0AE70. FAM/BHQ RNA-DNA oligo cleavage fluorescence, 5 h. activation, % at 20 µM. actives 0.32% (n = 350,000); in the data active = activation above about 50%
Bead autofluor – counter-screen for toxin protease inhibitors: compound fluorescence | compound autofluorescence counterscreen, microsphere flow cytometry; stronger effect = higher value | fluorescence intensity (concentration not given with the values) | actives 3.1% (n = 360,000) | AID 624483; in the data active = fluorescence intensity above about 16000; inconclusive = no clear call, values can overlap the other calls
BoNT F protease – BoNT F light chain protease inhibition; Multiplex microsphere protease cleavage assay, flow cytometry; inhibition, % at 10 µM; actives 0.22% (n = 360,000); AID 588497; in the data active = inhibition above about 35%, passing the limit was not always enough; inconclusive = no clear call, values can overlap the other calls
PfHsp40 rescue – rescue of PfHsp40-mediated yeast toxicity; S. cerevisiae expressing PfHsp40, growth rescue, ATP luminescence; growth rescue, % at 12.5 µM; actives 0.68% (n = 340,000); AID 504582; in the data active = growth rescue above about 28%, passing the limit was not always enough; inconclusive = no clear call, values can overlap the other calls;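 also: yeast W303a lacking pdr1 and pdr3 grown in galactose medium; growth measured after three days at 30 °C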
BoNT-A LC inh2 – blocks Botulinum neurotoxin A light chain protease. multiplex microsphere protease substrate cleavage, flow cytometry. actives 0.17% (n = 360,000). inhibition, % at 10 µM
Anthrax LF inh2 – inhibitors of Bacillus anthracis lethal factor protease. actives 0.12% (n = 360,000). multiplex microsphere protease cleavage assay, LF. inhibition, % at 10 µM
Of the large screens only hits and unclear results are named; the others gave an inactive call. Rule as the data show it, unless noted: active = inhibition above about 30%; inconclusive = no clear call, values can overlap the other calls; inactive = below that.

CS(=O)(=O)c1cnc2c(-c3ccc(F)cc3)cnn2c1N	Bead autofluor 20368, BoNT-A LC inh2 inconclusive
Cc1ccc(C)c(-n2sc3ccc(F)cc3c2=O)c1	none
CCOC(=O)c1ccc(NC(=O)C2(c3ccc(OC)cc3)CCOCC2)cc1	MazF activator 60
CCN(CC)CCNc1ccnc2cc(Cl)ccc12	Bead autofluor 20811
CC1/C(=N/O)CC(c2ccccc2)N(C)C1c1ccccc1 (stereo unspecified)	none
Cc1ccc(N2C(=O)CSC23C(=O)Nc2ccccc23)cc1 (stereo unspecified)	Bead autofluor inconclusive
O=C(CSc1cc(Cl)ccc1Cl)NCCCn1ccnc1	none
C=CCn1c(SCC(=O)N2CCCC2)nc2scc(-c3cccs3)c2c1=O	Bead autofluor 21895
NS(=O)(=O)c1ccc(CCNC(=O)c2cccnc2)cc1	Bead autofluor 20577
Cc1cccc2cc(C(c3nnnn3C(C)(C)C)N3CCN(C(=O)c4ccco4)CC3)c(=O)[nH]c12 (stereo unspecified)	none
C=CCn1c(SCCOC)nc2c1c(=O)[nH]c(=O)n2C	none
O=S(=O)(c1ccccc1)N(CC1CO1)c1cc(Cl)ccc1Cl (stereo unspecified)	none
COc1ccc(CC(=O)N2CCN(C)CC2)cc1	Bead autofluor 16186
O=C(CS(=O)(=O)c1ccc(F)cc1)NCCS(=O)(=O)c1ccccc1	none
CCCN(Cc1nnc(-c2ccccc2Cl)o1)C(=O)COc1ccc(Cl)cc1	none
CCSc1nnc(NC(=O)C2CCCN(C(=O)c3ccc(Cl)cc3)C2)s1 (stereo unspecified)	none (no result: PfHsp40 rescue)
CCCSc1nc(-c2ccccc2)cc(C(F)(F)F)c1C#N	Bead autofluor 19871
CC1CN(C(=O)COC(=O)/C=C/c2cccc([N+](=O)[O-])c2)CC(C)O1 (stereo unspecified)	none
N#Cc1c(N)nc(SCC(=O)C23CC4CC(CC(C4)C2)C3)c(C#N)c1-c1ccc(Cl)cc1	none
CC(=O)Cc1ccccc1OCC(=O)O	Bead autofluor 16749
CC1CCCCN1C(=O)Cn1c(=O)n(CCC(=O)NCc2ccco2)c(=O)c2sccc21 (stereo unspecified)	Bead autofluor 19227
CC1(C)CC(/C=C/c2ccccc2)=Nc2ccccc2N1	none
Cc1ccc2cccnc2c1NC(=S)NC(=O)c1ccccc1	Bead autofluor 22969, BoNT-A LC inh2 inconclusive
COc1ccccc1CCCNC(=O)C1CCC(=O)N(CCc2ccc(Cl)cc2)C1 (stereo unspecified)	none
CC(C)(C)c1ccc(C(=O)CC(=O)c2cc(Cl)ccc2O)cc1	Bead autofluor 21100
CC(SCc1ccccc1)C(=O)Nc1ccccc1 (stereo unspecified)	none
Cc1cccc(OCCCc2c(C)n[nH]c2C)c1	Bead autofluor 22053, BoNT-A LC inh2 inconclusive
Cc1ccc(C(=O)Oc2ccc(C(=O)COC(=O)c3cnccn3)cc2)cc1	Bead autofluor 16162
Cc1c(NC(=O)C(C)Sc2nc3ccccc3c(=O)n2CCO)c(=O)n(-c2ccccc2)n1C (stereo unspecified)	Bead autofluor 21769
C=CCn1c(SCC(=O)C(C)(C)C)nnc1-c1ccccn1	Bead autofluor 20695
Cc1nc(Nc2ncc3c(n2)CC(C)(C)CC3=O)nc2ccccc12	none
Cc1cc(O)c(C(C)C)cc1NC1=NS(=O)(=O)c2ccccc21	Bead autofluor 16315
CCN(CC)C(=O)c1sc2nc(-c3cccs3)cc(-c3cccs3)c2c1N	none
CCN1CCN(c2nc3ccccc3s2)CC1	Bead autofluor 20785, BoNT-A LC inh2 inconclusive
COc1ccc(NC(=O)CC2C(=O)N(CCc3ccccc3)C(=S)N2Cc2cccnc2)cc1 (stereo unspecified)	Bead autofluor 20810
O=C(Nc1cc(F)cc(F)c1)c1ccc(NCCc2ccccc2)c([N+](=O)[O-])c1	MazF activator 551.6
Cc1ccc(NC(=O)Nc2nnc(-c3ccncc3)s2)cc1C	none
O=C(Cn1c(=O)oc2ccc(Cl)cc21)NC1CCCCC1	none
S=C(NNc1ccc2ccccc2c1)NC1CCCCC1	PfHsp40 rescue 244
Cc1ccc(N(CCCCN2C(=O)c3ccccc3C2=O)C(=O)c2cccc([N+](=O)[O-])c2)cc1	Bead autofluor 16296
Cc1ccccc1CSc1nnc(NC(=O)C2COc3ccccc3O2)s1 (stereo unspecified)	Bead autofluor 20631
CC1(C)CC(=O)c2c(oc3cc(O)c(O)cc23)C1	Bead autofluor 17024
CCNC(=S)Nc1ccc(Cl)cc1	none
COC(=O)CSc1nc(N)c(C#N)c(CC(C)C)c1C#N	none
C/C(=N\NC(=O)c1ccc(Cl)cc1)c1cccc(NC(=O)c2cccnc2)c1	none
Cc1ccc(SCCNC(=O)c2ccc(C)c([N+](=O)[O-])c2)cc1	PfHsp40 rescue 48
Cc1ccc(-c2noc(CNc3ccccc3)n2)cc1	Bead autofluor 21856, BoNT-A LC inh2 inconclusive
Cc1ccc(NC(=O)CCC(=O)N/N=C/c2cccs2)cc1	none
COc1c(F)c(F)c(C(=O)Nc2ccc(N3CCN(Cc4ccccc4)CC3)cc2)c(F)c1F	Bead autofluor 24627
CC(C)c1ccc(NC2CCCN(C(=O)CCc3cnn(C)c3)C2)cc1 (stereo unspecified)	none
Cc1nnc(NC(=O)c2sc3nc(-c4cccs4)cc(C(F)(F)F)c3c2N)s1	none
O=C(O)c1ccc(N/N=C/c2ccc(F)c(F)c2)cc1	PfHsp40 rescue 147
CCOC(=O)c1cnn(CCOC(=O)C2CC2)c1NC(=O)C1CC1	Bead autofluor 20293
CCn1c2ccccc2c2cc(NC(=O)CSc3nnc(-c4ccc(OC)cc4)n3N)ccc21	Bead autofluor 24502
COc1ccc2nc(N3CCCC3)c(C#N)cc2c1	MazF activator 69.6
O=C(CCCn1c(SCC(=O)c2ccc(O)c(O)c2)nc2ccccc2c1=O)NCC1CCCO1 (stereo unspecified)	Bead autofluor 23404
Cc1cccc(N)c1-c1c(C)cccc1N	none
O=C(CNC(=O)c1ccc(Cl)cc1Cl)OCC(=O)N1CCCC1=O	none (no result: PfHsp40 rescue)
CC1Oc2ccccc2N(CC(=O)N(Cc2ccccc2)Cc2ccccn2)C1=O (stereo unspecified)	Bead autofluor 23187
Cc1ccc(C(=O)CC(=O)c2cc(Cl)ccc2O)cc1	none
O=C(NCc1ccccn1)C1CCN(Cc2cnn(-c3ccccc3)c2-n2cccc2)CC1	Bead autofluor 22540
CCOc1cccc(C=Nc2cc(C)cc(C)c2O)c1O	Bead autofluor 22996, BoNT-A LC inh2 inconclusive
CC(=NCCN1CCCCC1)c1c(O)n(-c2ccc(Cl)cc2)c(=O)[nH]c1=O	Bead autofluor 24548
COC(=O)c1sc(C(C)(C)C)cc1CSc1ccccc1	BoNT F protease inconclusive
COc1ccccc1C(=O)N(CN1CCCC1=O)c1cccc(Cl)c1	Bead autofluor 22324
